# Reference: PubChem BioAssay AID977624 (Broad Institute, 2014)
# Hit rate of the full screen: of about 1,800 compounds, fewer than 10 were called active. Not shown: some 44% with an inconclusive outcome.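 How the source made its calls: active means compound lowering the normal-ribosome reporter at least twice as much as the humanized-ribosome reporter, growth loss under a set limit; inconclusive means no clear call, values can overlap the other calls; inactive means the rest.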 Not all results are given here.
# Experiment: wild-type E. coli growth inhibition versus h34 humanized strain – h34 mutant RFP, wild-type GFP, cherry-pick, dose response (AID 977624)
# Settings: fluorescence, 24 h; series mostly up to 50 µM
row,SMILES,outcome
1,Cc1cccc(C)c1Nc1ncnc2ccccc12,inactive
2,Cc1ccc(-c2n[nH]c(S(C)(=O)=O)c2C#N)cc1,inactive
3,C=CCN(c1ccccc1)S(=O)(=O)c1cccc2cccnc12,inactive
4,Cc1nn(Cc2cccc(F)c2)c(C)c1NC(=O)c1c(Cl)cnn1C,inactive
5,COc1ccc(NC(=O)CCC(=O)c2cccs2)cc1S(=O)(=O)Nc1ccc(Cl)cc1,inactive
6,C[C@@H]1CN([C@H](C)CO)C(=O)CCCn2nncc2CO[C@@H]1CN(C)C(=O)Nc1ccc(C(F)(F)F)cc1,inactive
7,COc1ccccc1OCC(=O)Nc1ccc(S(=O)(=O)N2CCCCCC2)cc1,inactive
8,CN(C)CCCN(C(=O)CCSc1ccccc1)c1nc2cc3c(cc2s1)OCO3,inactive
9,CCCC(=O)N(CCc1ccc(OC)cc1)Cc1nc2ccccc2c(=O)[nH]1,inactive
10,Cc1ccc(NC(=O)c2c(C)noc2-c2snnc2C)cc1,inactive
11,COC(=O)c1sc(C(C)(C)C)cc1CS(=O)(=O)c1ccc(Cl)cc1,inactive
12,CCc1ccc(NC(=O)COC(=O)CCCC2=NS(=O)(=O)c3ccccc3N2)cc1,inactive
13,CCn1c(-c2ccccc2Cl)nn(CC(=O)Nc2ccccc2OC)c1=S,inactive
14,C[C@@H]1CCCCO[C@@H](CN(C)C)[C@@H](C)CN([C@@H](C)CO)C(=O)c2cc(NC(=O)Nc3cccc4ccccc34)ccc2O1,inactive
15,CC(C)CNc1nc(S(=O)(=O)c2ccccc2)c(Cl)s1,inactive
16,Cc1ccc(-c2nc(CN3CCCCC3c3cccc(F)c3)c(C)o2)o1 (centres undefined),inactive
17,CCOC(=O)c1c(C)nsc1NCc1ccccc1,inactive
18,CC(C)CN1C(=O)c2ccc(C(=O)Nc3ccncc3)cc2C1=O,inactive
19,COc1cccc(C(NC(C)=O)c2nc(-c3ccccc3OC)cs2)c1 (centres undefined),inactive
20,Cc1cccc(-c2ccc([C@H]3[C@H]4CN(S(=O)(=O)c5ccccc5C)CCCCN4[C@H]3CO)cc2)c1,inactive
21,CC(=O)Nc1cccc(NC(=O)CSc2ccc(-c3cccnc3)nn2)c1,inactive
22,CCOC(=O)c1cc(-c2ccc(OC)cc2)n[nH]1,inactive
23,CCN(CC)CCN(C(=O)c1ccc2c(c1)OCCO2)c1nc2c(Cl)cccc2s1,inactive
24,CN(C)Cc1nc2ccccc2c(=O)n1Cc1nc(-c2cccc([N+](=O)[O-])c2)cs1,inactive
25,COc1cccc(NC(=O)COC(=O)Cc2ccccc2[N+](=O)[O-])c1,inactive
26,CCOC(=O)Cc1nnc(NC(=O)CSc2nc3ccccc3[nH]2)s1,inactive

row,SMILES,outcome
1,O=C(O)CCCCCCCCc1cn(CC2CCCCC2)nn1,inactive
2,O=C(Nc1ccncc1)c1ccc(S(=O)(=O)Nc2ccccc2)cc1,inactive
3,Cc1cccc(OCCC(=O)Nc2ccc(F)c(F)c2)c1,inactive
4,CCN(CC(=O)Nc1cccc(C#N)c1)CC(=O)Nc1cccc(OC)c1,inactive
5,C=C(C)Cn1c(=O)c2c(nc3n2CC(C)CN3Cc2ccccc2)n(C)c1=O (centres undefined),inactive
6,O=S1(=O)N[C@H](Cc2ccccc2)COc2cccc(N3CCC[C@H]3CO)c21,inactive
7,Cc1ccccc1-n1ncc2c1CC(C)(C)CC2NC(=O)CCN1Cc2ccccc2C1=O (centres undefined),inactive
8,O=C(Nc1ccc2c(c1)OCO2)c1cccc(S(=O)(=O)N2CCCC2)c1,inactive
9,CCOc1ccccc1NC(=O)c1ccc2ccccc2c1,inactive
10,CC(=O)c1c(C)nn(CC(O)COc2ccc3c(c2)CCC3)c1C (centres undefined),inactive
11,Cn1nc(C(C)(C)C)c([N+](=O)[O-])c1C(=O)Nc1ccc(Br)cc1,inactive
12,COc1ccccc1C(=O)COC(=O)c1cccs1,inactive
13,Nc1nc(Nc2ccccc2F)nc(N2CCOCC2)c1[N+](=O)[O-],inactive
14,O=C(c1cc(S(=O)(=O)N2CCOCC2)ccc1Cl)N1CCc2ccccc2C1,inactive
15,CSc1nc2nc3c(cc2c(=O)n1-c1ccccc1C)CCCC3,inactive
16,Cc1cc([N+](=O)[O-])nn1CC(=O)Nc1cc(F)ccc1F,inactive
17,Nc1ccccc1Sc1ccc(C(F)(F)F)cc1[N+](=O)[O-],inactive
18,Cc1noc(C)c1COc1cccc(C(=O)N2CCc3ccccc32)c1,inactive
19,CCCc1nc2oc3c(NCCCN(C)C)ncnc3c2c2c1CCCC2,inactive
20,O=C(c1ccc2c(c1)CCN2S(=O)(=O)c1ccccc1)N1CCN(c2ccccc2)CC1,inactive
21,O=C(O)c1ccc(-c2nc(-c3ccccc3)cs2)cc1,inactive
22,CCc1ccc2nc(N(CCCN(C)C)C(=O)c3ccc4c(c3)OCCO4)sc2c1,inactive
23,Nc1ncncc1-c1ccc(Cl)cc1,inactive
24,CC(=O)Nc1ccc(S(=O)(=O)Nc2cccc(-c3nc4cc(C)ccc4o3)c2)cc1,inactive
25,OCCN(Cc1ccccc1)Cc1ccc(F)c(F)c1,inactive
26,COC(=O)c1ccccc1NC(=O)c1ccc2c(c1)CC(C)O2 (centres undefined),inactive

row,SMILES,outcome
1,O=C(CN1CCCCC1)Nc1ccccc1-c1ccccc1,inactive
2,Cc1cc(C(=O)OCC(=O)Nc2cccc(S(N)(=O)=O)c2)c2ccccc2n1,inactive
3,COc1cccc(S(=O)(=O)N2CCCCN3[C@H](CO)[C@H](c4ccc(C#CC(C)C)cc4)[C@@H]3C2)c1,inactive
4,Cc1sc(NC(=O)CN2CCOCC2)nc1-c1ccc2c(c1)CCN2S(=O)(=O)c1ccccc1,inactive
5,Cc1ccc2nc(SCC(=O)c3ccc4c(c3)NC(=O)CO4)[nH]c2c1,inactive
6,COc1cccc(NC(=O)CN(C)CC(=O)Nc2ccc(Br)cc2)c1,inactive
7,COc1ccc(S(=O)(=O)N(C)C)cc1NC(=O)c1ccc2c(c1)NC(=O)C(C)S2 (centres undefined),inactive
8,COc1cc(-c2cc3nc(NCCc4ccncc4)ccn3n2)cc(OC)c1OC,inactive
9,N#Cc1ccc(OCC(=O)N2CCN(S(=O)(=O)c3ccc(Cl)s3)CC2)cc1,inactive
10,Cc1ccc(NC(=O)c2ccc([N+](=O)[O-])o2)c(C)c1,inactive
11,COc1ccc(Cn2c(=O)c3[nH]cnc3n(-c3ccc(C)cc3)c2=O)cc1,inactive
12,S=C1SCN(Cc2cccnc2)CN1Cc1ccccc1,inactive
13,CCOc1ccc(CCNC(=O)CCn2ccc3cc(S(=O)(=O)N4CCCC4)ccc32)cc1,inactive
14,O=C(c1ccc(N2CCCCC2)c([N+](=O)[O-])c1)N1CCN(c2ccccn2)CC1,inactive
15,CN(C(=O)COc1ccccc1C(=O)NCCOc1ccccc1)c1ccccc1,inactive
16,CN(C(=O)c1ccc(F)cc1)c1ccc(OCC(=O)Nc2ccccc2C(=O)O)cc1,inactive
17,CC(CCC(=O)O)C1CC[C@@]2(C)C3C(=O)CC4C(C)(C)C(O)CC[C@]4(C)C3C(=O)C[C@]12C (some centres undefined),inactive
18,CCOc1ccc2nc(SCC(=O)Nc3cccc(S(=O)(=O)NC4=NCCCCC4)c3)[nH]c2c1,inactive
19,COc1ccc(-c2nnc(COc3ccc(Br)cc3C)o2)cc1,inactive
20,Cc1cccc(C)c1-n1nnnc1C1(C)CCC(=O)N1Cc1cccs1 (centres undefined),inactive
21,CCCC(=O)Nc1sc2c(c1C(=O)Nc1ccccn1)CCCC2,inactive
22,COc1ccc(NC(=O)c2cccs2)cc1C(=O)N1CCN(c2ccccc2)CC1,inactive
23,CC(C)Nc1nnc(SCC(=O)Nc2sccc2C#N)s1,inactive
24,COc1cc(NC(=O)c2ccc(Cl)cc2)c(OC)cc1NC(=O)CN1CCCCC1,inactive
25,CN(C)CCCN(C(=O)COc1ccc(Cl)cc1)c1nc2ccc(F)cc2s1,inactive
26,Cc1cccc(CSCC(=O)N2CCN(S(=O)(=O)c3ccccc3C#N)CC2)c1,inactive

row,SMILES,outcome
1,COc1cc(OC)cc(C(=O)Nc2ccc(C(=O)Nc3ccccc3OC)cc2)c1,inactive
2,CC(C)Oc1ccc(C(=O)Nc2cccc3cccnc23)cc1,inactive
3,CC(C)CC#Cc1ccc2c(c1)O[C@@H](CN(C)Cc1ccccn1)[C@H](C)CN([C@H](C)CO)S2(=O)=O,inactive
4,CCCC(=O)Nc1cccc(C(=O)Nc2ccccc2OCC)c1,inactive
5,CC(C)(Nc1ccccc1)C(=O)c1ccccc1,inactive
6,COC(=O)c1ccccc1OCCOCCOc1cccc2ccc(C)nc12,inactive
7,Nc1ccccc1Nc1ccc([N+](=O)[O-])cc1[N+](=O)[O-],inactive
8,Cc1ccccc1CSc1nnc(-c2ccncc2)o1,inactive
9,O=C(CCNc1cccc(Cl)c1)c1cccs1,inactive
10,C[C@@H]1CCCCO[C@@H](CN(C)C)[C@@H](C)CN([C@H](C)CO)C(=O)c2cc(NC(=O)Nc3cccc4ccccc34)ccc2O1,inactive
11,Cc1ccc(C2NC(c3ccc(C)cc3)C(C)C(=O)C2C)cc1 (centres undefined),inactive
12,Cc1ccc(-c2c[n+](CC(=O)OCc3ccccc3)c3n2CCC3)cc1,inactive
13,Cc1noc(C)c1NC(=O)Nc1ccc2c(c1)C(=O)N([C@@H](C)CO)C[C@H](C)[C@H](CN(C)C(=O)Nc1ccc3c(c1)OCO3)OCCCC[C@H](C)O2,inactive
14,COc1ccc(-c2cc(C(=O)N(C)CCc3ccc(OC)c(OC)c3)c3ccccc3n2)cc1,inactive
15,c1ccc(Sc2ncnc3ccccc23)cc1,inactive
16,Cc1nc(SCC(=O)Nc2ccc3c(c2)OCCO3)nc(C)c1C,inactive
17,CCCN(Cc1ccco1)S(=O)(=O)c1ccc(OC)c(OC)c1,inactive
18,CCOC(=O)c1cc(C)nc(N2CCCCC2)c1C#N,inactive
19,Cn1cc(CN2CCCC(C(=O)c3cccs3)C2)c(-c2cccc(Cl)c2)n1 (centres undefined),inactive
20,Nc1nc(-c2cc(-c3ccccc3)no2)cs1,inactive
21,Cc1cccc(C(=O)NCC(=O)NCCSc2ccc(Br)cc2)c1,inactive
22,N#CCC(=O)Nc1ccc(C(=O)OCC(=O)Nc2ccc3ccccc3c2)cc1,inactive
23,CCOc1cc(/C=C(\CC(=O)O)c2nc3ccccc3s2)ccc1OC,inactive
24,COc1ccc(-c2nc3ccc(Cl)cn3c2Cc2cccc(F)c2)cc1OC,inactive
25,COC(=O)c1sccc1NC(=O)Cn1nnc(-c2ccccc2C)n1,inactive
26,CCOc1ccc2nc(NC(=O)CSc3nc(SC)ns3)sc2c1,inactive
